Experimental data: ChEMBL document CHEMBL3988442, “University of Dundee, Small-Polar-MMV Screening Library” (2021)
For some assays here: Entries with a potency or affinity are not part of this list.

Columns and labels:
Design in all cases: scale not given: direction of the effect not stated beside the values
[1] = target: Protein translocase subunit SecA (Escherichia coli (strain K12)) (UniProt P10408); test: Assay to Identify E. coli SecA ATPase Inhibitors; assay type: functional; conditions: 30 µM
Sequence of Protein translocase subunit SecA (Escherichia coli (strain K12)) (P10408 whole entry): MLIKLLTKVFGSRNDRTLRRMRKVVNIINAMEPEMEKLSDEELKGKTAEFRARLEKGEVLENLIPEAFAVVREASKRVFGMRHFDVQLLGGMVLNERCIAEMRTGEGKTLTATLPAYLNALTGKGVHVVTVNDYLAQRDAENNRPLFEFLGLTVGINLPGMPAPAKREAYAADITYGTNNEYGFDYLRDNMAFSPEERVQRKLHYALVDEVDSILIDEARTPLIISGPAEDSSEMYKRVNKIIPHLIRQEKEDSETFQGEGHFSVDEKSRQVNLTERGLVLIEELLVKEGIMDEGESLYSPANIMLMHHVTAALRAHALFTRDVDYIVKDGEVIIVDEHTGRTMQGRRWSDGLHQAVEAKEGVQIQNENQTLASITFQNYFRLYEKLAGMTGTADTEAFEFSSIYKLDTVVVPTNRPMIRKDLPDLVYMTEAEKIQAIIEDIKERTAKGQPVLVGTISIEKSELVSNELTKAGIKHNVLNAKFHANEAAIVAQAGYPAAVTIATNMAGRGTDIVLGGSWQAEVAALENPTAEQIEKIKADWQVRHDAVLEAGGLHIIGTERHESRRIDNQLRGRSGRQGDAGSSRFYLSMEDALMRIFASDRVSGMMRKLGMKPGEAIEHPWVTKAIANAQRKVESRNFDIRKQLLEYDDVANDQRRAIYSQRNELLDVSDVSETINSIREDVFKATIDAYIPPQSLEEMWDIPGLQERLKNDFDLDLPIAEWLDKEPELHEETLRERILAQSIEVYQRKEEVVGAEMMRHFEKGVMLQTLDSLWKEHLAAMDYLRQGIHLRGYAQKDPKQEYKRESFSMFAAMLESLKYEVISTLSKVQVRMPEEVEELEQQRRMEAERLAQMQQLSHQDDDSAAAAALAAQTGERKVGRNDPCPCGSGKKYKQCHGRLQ

[2] = target: T1, Ubiquitin-activating enzyme e1, putative (Leishmania donovani (strain BPK282A1)) (UniProt E9BSI1); test: Leishmania donovani Ubiquitin Activating Enzyme (LdE1); assay type: functional; conditions: 30 µM
T1 sequence (whole entry): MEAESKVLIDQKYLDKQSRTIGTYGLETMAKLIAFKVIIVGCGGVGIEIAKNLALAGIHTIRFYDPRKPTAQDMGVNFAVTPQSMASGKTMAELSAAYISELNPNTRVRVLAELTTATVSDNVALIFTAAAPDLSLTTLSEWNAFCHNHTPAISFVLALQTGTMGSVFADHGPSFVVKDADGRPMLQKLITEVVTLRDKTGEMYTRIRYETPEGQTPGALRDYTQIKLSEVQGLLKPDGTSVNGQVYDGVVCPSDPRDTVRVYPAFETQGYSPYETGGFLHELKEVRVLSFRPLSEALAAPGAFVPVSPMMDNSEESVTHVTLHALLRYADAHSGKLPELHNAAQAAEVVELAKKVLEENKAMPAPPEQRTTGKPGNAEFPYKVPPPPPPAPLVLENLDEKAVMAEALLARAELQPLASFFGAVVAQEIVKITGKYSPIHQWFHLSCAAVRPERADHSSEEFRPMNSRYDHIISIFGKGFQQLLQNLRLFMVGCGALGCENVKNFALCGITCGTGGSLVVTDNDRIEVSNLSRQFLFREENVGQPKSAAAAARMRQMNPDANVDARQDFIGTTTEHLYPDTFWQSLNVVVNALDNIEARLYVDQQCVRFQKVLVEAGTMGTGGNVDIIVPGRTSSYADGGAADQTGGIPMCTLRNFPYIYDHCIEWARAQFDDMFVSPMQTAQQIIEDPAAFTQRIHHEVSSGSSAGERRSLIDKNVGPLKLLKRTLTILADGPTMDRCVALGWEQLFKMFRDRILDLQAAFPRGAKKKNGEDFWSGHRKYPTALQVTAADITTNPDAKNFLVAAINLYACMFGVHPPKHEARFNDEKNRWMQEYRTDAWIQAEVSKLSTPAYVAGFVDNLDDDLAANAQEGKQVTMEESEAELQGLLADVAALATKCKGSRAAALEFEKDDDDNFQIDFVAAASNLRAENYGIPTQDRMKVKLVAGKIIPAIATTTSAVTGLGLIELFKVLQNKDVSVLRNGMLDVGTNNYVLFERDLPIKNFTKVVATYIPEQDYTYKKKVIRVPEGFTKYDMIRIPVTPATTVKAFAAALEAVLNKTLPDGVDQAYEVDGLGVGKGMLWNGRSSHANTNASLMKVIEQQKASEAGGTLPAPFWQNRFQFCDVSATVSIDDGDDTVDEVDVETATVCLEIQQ

[3] = target: AMP-activated protein kinase, AMPK (Homo sapiens) (UniProt P54646+O43741+P54619+Q9UGJ0+Q9Y478+Q13131+Q9UGI9); test: AMP-dependent Kinase enzyme assay. An in vitro enzyme assay that detects ADP turnover that is directly proportional to AMPK activity. This uses naive AMPK that is activated during the assay with MK-8722; assay type: functional; conditions: 30 µM
[4] = target: Sialic acid-binding Ig-like lectin 9 (Homo sapiens) (UniProt Q9Y336); test: Hs-Siglec9 ALPHAscreen SOP 20170721; conditions: 10 µM
Sequence of Sialic acid-binding Ig-like lectin 9 (Homo sapiens) (Q9Y336 whole entry): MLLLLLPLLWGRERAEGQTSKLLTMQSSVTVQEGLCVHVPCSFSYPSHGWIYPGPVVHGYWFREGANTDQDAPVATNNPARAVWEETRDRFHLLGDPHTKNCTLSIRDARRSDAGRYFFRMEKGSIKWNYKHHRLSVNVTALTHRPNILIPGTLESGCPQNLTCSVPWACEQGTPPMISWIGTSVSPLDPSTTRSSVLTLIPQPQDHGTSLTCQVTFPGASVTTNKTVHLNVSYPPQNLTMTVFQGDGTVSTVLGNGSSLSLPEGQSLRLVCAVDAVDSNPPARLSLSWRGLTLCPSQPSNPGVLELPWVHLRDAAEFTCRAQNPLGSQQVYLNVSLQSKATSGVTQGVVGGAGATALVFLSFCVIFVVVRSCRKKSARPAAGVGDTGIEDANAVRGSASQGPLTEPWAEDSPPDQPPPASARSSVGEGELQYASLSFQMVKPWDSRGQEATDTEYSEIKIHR

Trypanosoma cruzi = test: Trypanosoma cruzi phosphomannomutase and mannose-1-phosphate guanylyltransferase assay; assay type: functional; conditions: 10 µM
[5] = target: T2, Arginase-2, mitochondrial (Homo sapiens) (UniProt P78540); test: in vitro enzyme assay to detect the production of urea directly proportional to the activity of Arginase II; assay type: functional; conditions: 33.3 µM; note: in the data most compounds retested in dose-response had high values
T2 sequence (whole entry): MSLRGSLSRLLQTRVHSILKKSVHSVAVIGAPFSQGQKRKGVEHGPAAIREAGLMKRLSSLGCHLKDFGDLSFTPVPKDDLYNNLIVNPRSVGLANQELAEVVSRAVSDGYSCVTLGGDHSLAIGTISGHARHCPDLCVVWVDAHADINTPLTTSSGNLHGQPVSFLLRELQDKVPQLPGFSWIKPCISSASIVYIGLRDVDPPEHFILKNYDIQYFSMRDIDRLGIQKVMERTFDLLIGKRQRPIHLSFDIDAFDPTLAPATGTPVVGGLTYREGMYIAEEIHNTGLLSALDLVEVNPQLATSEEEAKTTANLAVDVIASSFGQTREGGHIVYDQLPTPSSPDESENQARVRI

[6] = target: T3, Proteasome subunit beta (Trypanosoma cruzi) (UniProt O96673); test: Trypanosoma cruzi proteasome chymotrypsin-like activity (TcProtChymo) assay.; note: in the data most compounds retested in dose-response had high values; assay type: functional; conditions: 9.37 µM
T3 sequence (whole entry): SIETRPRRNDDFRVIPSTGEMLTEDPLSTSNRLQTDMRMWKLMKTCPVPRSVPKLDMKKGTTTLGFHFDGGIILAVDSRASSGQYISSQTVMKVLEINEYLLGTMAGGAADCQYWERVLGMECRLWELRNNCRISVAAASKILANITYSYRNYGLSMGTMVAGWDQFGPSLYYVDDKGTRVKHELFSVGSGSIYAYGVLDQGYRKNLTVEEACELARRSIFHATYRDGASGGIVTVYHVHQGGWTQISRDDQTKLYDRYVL

Homo sapiens = organism: Homo sapiens; test: To identify inhibition of the IFN signalling (Jak-Stat) pathway via expression of an eGFP reporter gene under the control of an IFN-stimulated response element (ISRE) containing MxA promoter.; assay type: functional; conditions: 30 µM
[7] = target: T4, Tyrosyl-tRNA synthetase, putative (Trypanosoma cruzi (strain CL Brener)) (UniProt Q4DSP6); test: Trypanosoma cruzi tyrosyl tRNA synthetase (TcYRS) _High Tyrosine SOP; assay type: functional; conditions: 30 µM; note: in the data most compounds retested in dose-response had high values
T4 sequence (whole entry): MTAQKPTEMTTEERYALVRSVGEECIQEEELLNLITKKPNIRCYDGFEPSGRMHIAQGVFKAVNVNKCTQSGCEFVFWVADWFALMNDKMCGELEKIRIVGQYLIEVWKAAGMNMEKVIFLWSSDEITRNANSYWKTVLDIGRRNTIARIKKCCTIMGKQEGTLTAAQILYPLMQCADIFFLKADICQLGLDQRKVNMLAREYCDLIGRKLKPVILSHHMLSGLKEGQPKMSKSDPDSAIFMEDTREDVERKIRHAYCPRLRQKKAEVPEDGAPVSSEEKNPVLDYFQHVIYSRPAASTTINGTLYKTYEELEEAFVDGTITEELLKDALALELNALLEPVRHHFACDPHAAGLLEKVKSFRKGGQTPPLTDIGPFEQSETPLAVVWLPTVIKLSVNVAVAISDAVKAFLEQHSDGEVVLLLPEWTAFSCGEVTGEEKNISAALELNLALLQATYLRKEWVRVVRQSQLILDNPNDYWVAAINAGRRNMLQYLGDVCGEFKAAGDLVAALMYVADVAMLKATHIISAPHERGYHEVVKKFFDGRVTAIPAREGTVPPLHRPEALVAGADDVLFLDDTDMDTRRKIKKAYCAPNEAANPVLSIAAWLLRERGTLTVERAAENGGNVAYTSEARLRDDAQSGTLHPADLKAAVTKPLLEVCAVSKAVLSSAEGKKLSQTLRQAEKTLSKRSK

[8] = target: T4, Tyrosyl-tRNA synthetase, putative (Trypanosoma cruzi (strain CL Brener)); test: Trypanosoma cruzi tyrosyl tRNA synthetase (TcYRS) SOP; assay type: functional; conditions: 30 µM
[9] = target: Chromo domain-containing protein 1 (Saccharomyces cerevisiae (strain ATCC 204508 / S288c) (Baker's yeast)) (UniProt P32657); test: ScCHD-1 Enzyme Inhibition Assay; assay type: functional; conditions: 30 µM; note: in the data most compounds retested in dose-response had high values
Sequence of Chromo domain-containing protein 1 (Saccharomyces cerevisiae (strain ATCC 204508 / S288c) (Baker's yeast)) (P32657 whole entry, the tested form may be a part): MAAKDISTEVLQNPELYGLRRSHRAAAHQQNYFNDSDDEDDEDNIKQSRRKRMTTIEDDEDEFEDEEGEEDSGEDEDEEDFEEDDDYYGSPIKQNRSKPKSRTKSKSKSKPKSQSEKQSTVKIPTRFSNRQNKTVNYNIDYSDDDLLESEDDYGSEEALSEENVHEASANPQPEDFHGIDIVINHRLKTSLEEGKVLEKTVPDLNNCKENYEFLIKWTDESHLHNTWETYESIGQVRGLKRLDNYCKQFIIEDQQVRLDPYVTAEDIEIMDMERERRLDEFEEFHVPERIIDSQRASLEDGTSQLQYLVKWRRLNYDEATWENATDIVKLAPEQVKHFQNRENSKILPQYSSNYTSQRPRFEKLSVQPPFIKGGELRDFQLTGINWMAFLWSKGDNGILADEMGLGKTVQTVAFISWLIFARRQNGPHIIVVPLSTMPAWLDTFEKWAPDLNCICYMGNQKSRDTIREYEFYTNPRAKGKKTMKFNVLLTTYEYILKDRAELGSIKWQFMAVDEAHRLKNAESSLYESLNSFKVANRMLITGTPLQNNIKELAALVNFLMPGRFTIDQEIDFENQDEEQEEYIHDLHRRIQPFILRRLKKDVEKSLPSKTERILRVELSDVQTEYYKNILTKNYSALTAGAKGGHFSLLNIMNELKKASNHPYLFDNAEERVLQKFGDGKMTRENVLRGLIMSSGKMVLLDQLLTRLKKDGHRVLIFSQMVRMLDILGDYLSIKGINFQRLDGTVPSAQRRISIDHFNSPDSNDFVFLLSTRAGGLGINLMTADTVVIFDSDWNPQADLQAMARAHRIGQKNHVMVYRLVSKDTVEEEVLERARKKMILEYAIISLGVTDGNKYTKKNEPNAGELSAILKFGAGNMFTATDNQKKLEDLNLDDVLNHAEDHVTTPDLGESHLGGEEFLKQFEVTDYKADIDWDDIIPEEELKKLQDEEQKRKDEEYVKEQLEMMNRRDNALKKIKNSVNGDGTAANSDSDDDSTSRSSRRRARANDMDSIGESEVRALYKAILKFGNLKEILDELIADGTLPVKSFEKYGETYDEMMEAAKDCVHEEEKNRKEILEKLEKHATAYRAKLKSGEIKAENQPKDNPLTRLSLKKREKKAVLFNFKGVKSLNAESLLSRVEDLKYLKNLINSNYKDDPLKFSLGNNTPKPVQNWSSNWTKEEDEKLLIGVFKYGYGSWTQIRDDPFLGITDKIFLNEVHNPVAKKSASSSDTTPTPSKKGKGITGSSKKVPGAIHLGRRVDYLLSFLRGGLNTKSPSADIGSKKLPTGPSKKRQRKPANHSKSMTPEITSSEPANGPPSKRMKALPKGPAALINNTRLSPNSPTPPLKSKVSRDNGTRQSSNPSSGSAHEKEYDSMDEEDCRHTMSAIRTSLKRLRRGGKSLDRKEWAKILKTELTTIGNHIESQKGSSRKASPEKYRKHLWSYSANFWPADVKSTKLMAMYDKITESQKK

SMILES | Percent Effect [1] [%] | Percent Effect [2] [%] | Percent Effect [3] [%] | Percent Effect [4] [%] | Percent Effect (Trypanosoma cruzi) [%] | Percent Effect [5] [%] | Percent Effect [6] [%] | Percent Effect (Homo sapiens) [%] | Percent Effect [7] [%] | Percent Effect [8] [%] | Percent Effect [9] [%]
Cc1cnn(CCCNC(=O)N2CCCCC(N3CCCC3)C2)c1 (configuration not stated) | -2.45 | 15.8 | 0.679 | 7.49 | 3.19 | 4.21 | 15.5 | 8.88 | 8.33 | 19.5 | -2.25
COc1ncccc1C(=O)Nc1nc2c(s1)CN(S(=O)(=O)C1CC1)CC2 | -8.71 | 0 | 25.5 | -2.45 | -4.9 | 1.82 | 29.8 | 21.4 | 3.23 | 5 | 102
Cc1nn(C)c(N(C)C)c1CNCc1cccc(OCCN(C)C)c1 | -0.484 | 15.8 | -1.72 | 5.4 | -8.08 | -4.98 | 14.4 | 23.3 | -1.47 | 7.32 | -6.3
CN(C)C(=O)c1cccc(NC(=O)N(CCO)Cc2ccsc2)c1 | -0.273 | 9.72 | -9.76 | 7.88 | 3.79 | 11 | 11.8 | -1.39 | 5.26 | 12.8 | -3.15
O=C(O)C(c1ccc2c(c1)OCCO2)N1CCCCCC1 (configuration not stated) | -4.06 | 5.33 | 0.637 | 5.42 | -0.682 | 4.69 | 17.1 | -7.93 | 9.29 | 13.6 | -1.28
O=C(NCC1CC1)c1nc(COc2ccc3c(c2)OCO3)no1 | 0.685 | 4 | 1.6 | -3.59 | -7.07 | -5.46 | 15.5 | 7.56 | 4.23 | 2.56 | -6.83
CN(C)c1ncccc1CNC(=O)N1CCCC1c1ccsc1 (configuration not stated) | -9.33 | 18.2 | -4.46 | 4.94 | -2.43 | 0.712 | 2.2 | 1.32 | 5.83 | 14.6 | -6.19
OCC1CCCN1c1cc(NCc2ccc(Cl)s2)ncn1 (configuration not stated) | 0.246 | 8.86 | -3.63 | -2.18 | -1.95 | -3.66 | 24 | 74.3 | 4.17 | 15.2 | -15.5
Cc1cc(NC(=O)NCCc2cccs2)n(C)n1 | 0.534 | 4.17 | -1.97 | -7.64 | -8.65 | 4.42 | 23.3 | -9.88 | 0 | 5.13 | -0.833
CCOCC1CN(Cc2ccoc2)Cc2nn(CC3CC3)cc21 (configuration not stated) | -7.41 | -2.7 | 4.81 | -1.13 | -3.52 | 0 | 3.3 | 5.53 | -7.92 | 6.1 | 0.75
Cc1cnn(CC2CCCN2Cc2ncc(-c3ccccc3)o2)c1 (configuration not stated) | -1.68 | -5.41 | -10.1 | -3.94 | -9.53 | 4.01 | 8.11 | 10.7 | 10.3 | 18.5 | -6.8
O=S(=O)(CCN1CCOC(Cn2cccn2)C1)C(F)(F)F (configuration not stated) | -0.0845 | 24.1 | 13.4 | -1.22 | 2.97 | -1.5 | 18.4 | 30.2 | 8.33 | 12.7 | 61.7
Cc1oncc1C(=O)N1CCC2(C1)CN(c1cccnc1)C(=O)CN2C (configuration not stated) | -3.58 | 10.7 | -0.768 | -0.716 | 4.05 | -53.6 | 4.27 | -6.85 | 2.08 | 5 | -5.61
Cc1cc(NC(=O)CCc2ccsc2)n(C)n1 | -8.05 | 4.17 | -4.38 | -1.11 | -3.98 | 3.97 | 17.7 | -3.97 | 1.05 | 7.69 | -4.62
Cc1nnc(C2Cc3ccccc3CN2Cc2ncc(C(C)(C)C)o2)o1 (configuration not stated) | -1.87 | 15.6 | 3.3 | -12.9 | -3.82 | -1.05 | 20.8 | 27.9 | 8.57 | 11.8 | -17.8
Nc1nc(CN2CCCC(Cn3cncn3)C2)nc2ccccc12 (configuration not stated) | 1.55 | -2.7 | -3.95 | 9.62 | 3.06 | -2.03 | -5.92 | 3.26 | 4.95 | 6.1 | 1.99
Cc1cc(C)n(C2CCCN(C(=O)c3cccc4[nH]ncc34)C2)n1 (configuration not stated) | -5.51 | -13.5 | 6.86 | -7.42 | -4.49 | -1.67 | 7.69 | -0.356 | 6.93 | 3.66 | 2.88
COc1ccc(C(=O)N2CCC(Nc3cccnn3)CC2)c(OC)c1 | 1.87 | -3.8 | 3.46 | 2.44 | -4.41 | 5.38 | 0.858 | 0.418 | -1.04 | 2.53 | -16
Cc1cc(CN2CCN(C(=O)NC(C)Cn3ccnc3)CC2)no1 (configuration not stated) | -1.68 | 5.26 | 3.31 | 7.81 | 3.38 | 1.53 | -4.18 | 9.94 | 3.43 | 7.32 | -4.96
Cc1ccccc1Oc1ncccc1CNS(C)(=O)=O | -5.18 | 15.6 | -0.858 | 12.6 | 8.16 | -8.28 | 1.33 | 0.0503 | 5.38 | 11.1 | -7.62
c1ccc(CN2CC[C@@H]3O[C@H](COCc4ccncc4)CC[C@@H]32)nc1 | -0.0418 | 10.7 | -4.7 | -5.18 | -8.46 | 5.83 | 9.07 | -4.23 | 4.25 | 8.97 | -2.83
O=C(CN1C=Nc2ccccc2S1(=O)=O)NCCc1cccs1 | -6.39 | 13.2 | -6.07 | 5.67 | 3.08 | 5.04 | 9.56 | 5.08 | 8.37 | 25.9 | -10.2
